# High-throughput results (PubChem BioAssay)
# aSyn 5UTR act: Activators via SNCA 5'UTR binding, MLPCN; actives 7.1% (n = 300,000); activity score, % (tested at 7.5 µM), hits read low; alpha-synuclein 5'UTR reporter, activators screen; AID 1814; in the data active = activity score below about -60%
# A number is an active result; - = inactive. A selection follows.
SMILES,aSyn 5UTR act
COc1ccc(-c2cc(C(=O)Nc3ccc(C)c(N)c3)c3ccccc3n2)cc1,-82.0
COc1ccc(OC)c(NS(=O)(=O)c2ccc(SC)cc2)c1,-161
COc1ccc(C2=NN(S(C)(=O)=O)C(c3ccc4nccnc4c3)C2)cc1 (stereo not drawn),-150
C/C(=N\NC(=O)COc1ccccc1-c1ccccc1)c1ccccn1,-
O=C(Nc1ccccc1F)c1cc(Cl)sc1Cl,-62
COc1ccc(-c2cc3cc(OC)c(OC)cc3c(C)n2)cc1,-105.4
Cc1cc(C)c2nc(NNC(=O)c3ccc(S(=O)(=O)N4CC(C)CC(C)C4)cc3)sc2c1 (stereo not drawn),-
CCc1ccc(/C=C\C(=O)N2CCCC2)cc1,-77.7
COc1cc(C(=O)Nc2nc3ccccc3s2)ccc1OCc1c(C)noc1C,-110.4
Cc1nc(NC(=O)/C=C/c2ccccc2)sc1C(=O)NCCO,-67
CN(C)c1ccc(/C=C2\CCC/C(=C\c3ccccc3)C2=O)cc1,-81.1
Cc1ccc(NC(=O)c2ccc3nsnc3c2)c(C)c1,-102
O=C(Nc1ccc(-c2nc3ccccc3s2)c(O)c1)C1=COCCO1,-79.8
Cc1cccc(OCC2=NS(=O)(=O)c3ccccc3N2)c1,-93.4
COC(=O)c1ccc2nc(NC(=O)CSCC(=O)OCC(=O)c3ccccc3)sc2c1,-73
O=C(N/N=C\c1c(O)ccc2ccccc12)c1ccc(S(=O)(=O)N2CCCCC2)cc1,-
CC(=O)NC12CC3CC(C1)CC(C(=O)OCC(=O)c1ccc4c(c1)OCCO4)(C3)C2,-134
CN(C)/C=C1\Oc2ccc3ccccc3c2C1=O,-116.1
Nc1ccc(C#Cc2c(-c3ccsc3)oc3ccc(N4CCOCC4)cc23)cc1,-167.8
CN(Cc1ccccc1)S(=O)(=O)c1ccc(C(=O)Nc2nnc(C3CC3)o2)cc1,-
Cc1cccnc1NC(=O)c1cc2ccccc2oc1=O,-200
Cc1ccccc1OCCC(=O)Nc1ccc2c(C)cc(=O)oc2c1,-64.3
COc1ccc(NC2=C(NCCO)C(=O)c3ccccc3C2=O)cc1,-91.5
CC(=O)c1sc(Nc2nc3cc4c(cc3s2)OCO4)nc1C,-178
CC(CC(=O)Nc1ccc2c(c1)OCO2)c1ccccc1 (stereo not drawn),-92.1
SMILES,aSyn 5UTR act
O=C(Nc1ccc(CN2CCCCC2)cc1)c1cccc(Br)c1,-71.9
CC(=O)n1cc(N(C(=O)CCl)c2ccccc2)c2ccccc21,-
O=C(Nc1ccc2nc[nH]c2c1)c1ccco1,-74
COc1ccc(NC(=O)n2ncc3cc(Cl)ccc32)cc1OC,-142
O=C(Cc1ccccc1)c1nc2ccccc2s1,-215.7
CCOC(=O)N/N=C/c1cccc(Cl)c1Cl,-97.5
CCOc1ccc(OCCn2nnc3ccccc3c2=O)cc1,-121
N#Cc1ccccc1NC(=O)COc1ccc2c(c1)OCO2,-130.1
CN(C)/N=C/c1ccc(OS(=O)(=O)c2ccccc2)cc1,-157.2
CCOC(=O)c1ccc(NC(=O)c2ccccc2C)cc1,-156.4
Cc1cc(N2CCCCC2)nc2ccc(NC(=O)CCC(=O)NCCC(C)C)cc12,-131.3
CC(=O)c1c(C)[nH]c(C(=O)Nc2ccccn2)c1C,-80.4
CCC(C)c1ccc(OCc2ccc(C(=O)O)o2)cc1 (stereo not drawn),-86
CNC(=O)C(=O)Nc1nc(C23CC4CC(CC(C4)C2)C3)cs1,-129
O=C(Cc1cccc2ccccc12)Nc1ccc2c(c1)C(=O)NC2=O,-64.6
O=S(=O)(Cc1cc(-c2ccccc2Cl)no1)c1ccccc1,-130
CCOC(=O)c1sc(=NC(=O)c2cccs2)n(C)c1C,-121.6
O=c1/c(=C\c2ccc(F)cc2)sc2n1CCCN=2,-201
O=C(Nc1nccs1)c1cc2c(s1)-c1ccccc1OC2,-218
Cn1c(O)c(N=NC(=O)c2ccccc2O)c2ccccc21,-103.5
Cc1ccccc1C(=O)Nc1ccc(N2CCCC2)cc1,-153.5
CCN(CC)c1ccc(/C=C(/C#N)c2nc3ccccc3[nH]2)c(OC(C)C)c1,-211.1
COc1cccc(/C=N/Nc2nnc3c(n2)[nH]c2ccccc23)c1OC,-83.7
O=C(NCc1ccco1)c1cc(-c2ccc(Cl)cc2)on1,-130
COc1ccc2cc(S(=O)(=O)c3ccccc3)c(=O)oc2c1,-75.0
SMILES,aSyn 5UTR act
Cc1ccc2c(CC(=O)NCc3ccco3)coc2c1C,-95
CCOc1ccc(NC(=O)N2CCC(c3nc4ccccc4[nH]3)CC2)cc1,-71.1
N#C/C(=C\c1ccncc1)c1nc2ccccc2[nH]1,-77.2
O=C(NCCc1ccc(Cl)cc1)c1ccc(Br)s1,-180
C=CCOc1ccc2nc(NC(=O)OC)[nH]c2c1,-
CCOc1cc(C(=O)N/N=C/C(Br)=C/c2ccccc2)cc(OCC)c1OCC,-
O=C(NCCc1ccccc1)c1ccc2c(c1)OCCCO2,-
O=C(c1ccco1)N1CCCN(Cc2cn[nH]c2-c2ccc(-c3ccccc3)cc2)CC1,-95.3
O=C(Nc1cccc(S(=O)(=O)N2CCCCCC2)c1)c1ccc2ccccc2n1,-89.0
O=C(COc1ccc(F)cc1)N1CCC(c2ccccc2)C1 (stereo not drawn),-134.3
C/C(=N\OC(=O)Nc1ccccc1)c1ccc(C)cc1,-113
CN(C)c1cccc(C(=O)N/N=C/c2ccsc2)c1,-157
CC(C)CNc1nc(N)c([N+](=O)[O-])c(NCc2ccccc2)n1,-
CC(C)n1nnnc1SCC(=O)c1ccc2c(c1)OCCO2,-145.0
COc1ccc(NC(=S)N/C(=N/CS(=O)(=O)c2ccccc2)c2ccccc2)cc1,-89.5
CCOc1ccc(C(=O)NCCc2ccccc2)cc1,-
